Source: PubChem BioAssay (Tox21)
Records with an inconclusive call do not appear. Calls of active or inactive are those of the source. Unless noted, the call rests on the fitted dose curve; in most records, active means well fitted curve in the direction sought with a large enough effect in the repeat runs; inconclusive means weak or mixed curves; inactive means no such curve, though single readings can be large; an effect the other way counts as inactive or inconclusive.

How the values were obtained:
[1] = qHTS assay for small molecule agonists of the p53 signaling pathway (AID 651631; calls by dose curve; further: nearly all actives have a fitted effect of over 15% in size; further: potency means the concentration at half of the fitted maximal effect)
Method in brief: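 Read-out is beta-lactamase FRET fluorescence measured 2 h after substrate addition at room temperature, in HCT-116 cells with a p53 response element-driven reporter exposed to compounds for 16 h at 37 °C.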

[2] = qHTS assay for small molecules that induce genotoxicity in human embryonic kidney cells expressing luciferase-tagged ATAD5 (AID 651632); further: nearly all actives have a fitted effect of over 15% in size; further: potency means the concentration at half of the fitted maximal effect
Method in brief: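 A rise in luciferase signal from ATAD5-tagged HEK293T cells marks genetic stress. Cells were exposed to compounds for 16 hr at 37C, 5% CO2, then luciferase was quantified after a 30 min room-temperature incubation with Amplite.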

[3] = qHTS assay for small molecule agonists of the p53 signaling pathway - cell viability (AID 651633; calls by dose curve; further: nearly all actives have a fitted effect of over 30% in size; further: potency means the concentration at half of the fitted maximal effect)
Method in brief: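 p53RE-bla cells were treated with compound for 16 hours at 37 C. Cytotoxicity was then measured as CellTiter-Glo luminescence after 30 min at room temperature.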

[4] = qHTS assay for small molecules that induce genotoxicity in human embryonic kidney cells expressing luciferase-tagged ATAD5 - cell viability (AID 651634; calls by dose curve; further: nearly all actives have a fitted effect of over 25% in size)
Method in brief: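 Cytotoxicity counter-readout: after 15.5 hr compound treatment at 37C, live-cell protease activity in ATAD5-luciferase HEK293T cells measured by CellTiter-Fluor fluorescence, 30 min development at 37C.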

[5] = qHTS assay for small molecule disruptors of the mitochondrial membrane potential - cell viability (AID 720634; calls by dose curve;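 further: human HepG2 liver cancer cells; series mostly up to about 83 µM; nearly all actives have a fitted effect of over 20% in size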)
Method in brief: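 Cytotoxicity was quantified from ATP content by CellTiter-Glo luminescence in the same wells as the MMP dye read-out. HepG2 (2,000 cells/well) were plated overnight and exposed to compounds for 1 hr at 37 C.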

[6] = qHTS assay to test for compound auto fluorescence at 590 nm (red) in HepG2 cells (AID 720674)
Method in brief: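 HepG2 cells, 2,000 per well in MEM with 10% FBS, attached overnight at 37 C, then got 23 nL compound or DMSO. After 1 hr at 37 C, 5% CO2, red fluorescence was read at 540/590 nm against Rose Bengal sodium as reference.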

[7] = qHTS assay to test for compound auto fluorescence at 535 nm (green) in HepG2 cells (AID 720675)
[8] = qHTS assay to test for compound auto fluorescence at 460 nm (blue) in HEK293 cells (AID 720678)
Method in brief: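 Intrinsic compound fluorescence is recorded in live HEK293 cultures after overnight incubation at 37C, 5% CO2, using excitation 405 nm and emission 460 nm. Values are referenced to triamterene.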

[9] = qHTS assay to test for compound auto fluorescence at 590 nm (red) in HEK293 cells (AID 720679)
Method in brief: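 Red autofluorescence, HEK293 cells: 2,000 cells/well; attach 4-5 hr 37C; add 23 nL cpd or DMSO; incubate o/n 37C 5% CO2; read Ex540/Em590; Rose Bengal sodium reference.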

[10] = qHTS assay to test for compound auto fluorescence at 535 nm (green) in HEK293 cells (AID 720680)
[11] = qHTS assay to test for compound auto fluorescence at 460 nm (blue) in HEK293 cell free culture (AID 720681)
Method in brief: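 Compounds were added to cell-free DMEM with 10% FBS and fluorescence read directly. The blue channel used 405 nm excitation and 460 nm emission, with triamterene as the reference fluorophore.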

[12] = qHTS assay to test for compound auto fluorescence at 535 nm (green) in HEK293 cell free culture (AID 720682)
Method in brief: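 Fluorescein serves as the green reference fluorophore; each compound's intrinsic emission at 535 nm (excitation 485 nm) is reported as an equivalent amount of that dye, measured in serum-containing DMEM without cells.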

[13] = qHTS assay to test for compound auto fluorescence at 590 nm (red) in HEK293 cell free culture (AID 720683)
Method in brief: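 Cell-free wells of DMEM with 10% FBS received compound, and intrinsic fluorescence was read at excitation/emission 540/590 nm. Values expressed as equivalence to Rose Bengal sodium.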

[14] = qHTS assay to test for compound auto fluorescence at 590 nm (red) in HepG2 cell free culture (AID 720684)
Method in brief: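 Auto fluorescence equivalency versus Rose Bengal sodium, red channel Ex/Em 540/590 nm; compounds in cell-free MEM/10% FBS; DMSO vehicle control.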

[15] = qHTS assay to test for compound auto fluorescence at 460 nm (blue) in HepG2 cell free culture (AID 720685)
Method in brief: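 Cell-free plates of MEM plus 10% FBS received 23 nL compound or DMSO vehicle; blue-channel (405/460 nm) intensity scored against triamterene as reference fluorophore.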

[16] = qHTS assay to test for compound auto fluorescence at 535 nm (green) in HepG2 cell free culture (AID 720686)
[17] = qHTS assay to test for compound auto fluorescence at 460 nm (blue) in HepG2 cells (AID 720687)
Method in brief: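 HepG2 cells in MEM with 10% FBS, attached overnight at 37 C, were exposed to compound or DMSO for 1 hr at 37 C, 5% CO2. Blue fluorescence was read at 405/460 nm, with triamterene as reference fluorophore.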

[18] = biological target: Glucocorticoid receptor (Homo sapiens) (UniProt P04150); assay: qHTS assay to identify small molecule agonists of the glucocorticoid receptor (GR) signaling pathway (AID 720691; active means well fitted activation curve with a large enough effect in the signal ratio in the repeat runs, not every such curve was filed as active; the % refers to the signal ratio)
Method in brief: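 Agonist-mode qHTS in HeLa cells stably expressing a glucocorticoid-response-element beta-lactamase reporter. Fluorescence intensity read with FRET substrate (2 h, room temperature) after 18 h compound treatment at 37 C.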

[19] = biological target: Glucocorticoid receptor (Homo sapiens) (UniProt P04150); assay: qHTS assay to identify small molecule antagonists of the glucocorticoid receptor (GR) signaling pathway (AID 720692; active means well fitted inhibition curve with a large enough effect in the signal ratio in the repeat runs, not every such curve was filed as active; the % refers to the signal ratio)
Method in brief: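 Inhibition of dexamethasone-driven (5 nM final) beta-lactamase expression was measured in GRE-reporter HeLa cells over 18 h at 37C. Fluorescence was read after 2 h with the B/G FRET substrate at room temperature.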

[20] = qHTS assay for small molecule disruptors of the mitochondrial membrane potential (AID 720635); further: potency means the concentration at half of the fitted maximal effect
Method in brief: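 HepG2 cells exposed to compound 1 hr at 37C, then Mito-MPS dye 30 min. Ratio read of aggregate (540/590 nm) versus monomer (490/535 nm) fluorescence.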
On the % scale 0 is the no-effect control and ±100 the full control effect.

Sequence of Glucocorticoid receptor (Homo sapiens) (P04150 whole entry, looked up): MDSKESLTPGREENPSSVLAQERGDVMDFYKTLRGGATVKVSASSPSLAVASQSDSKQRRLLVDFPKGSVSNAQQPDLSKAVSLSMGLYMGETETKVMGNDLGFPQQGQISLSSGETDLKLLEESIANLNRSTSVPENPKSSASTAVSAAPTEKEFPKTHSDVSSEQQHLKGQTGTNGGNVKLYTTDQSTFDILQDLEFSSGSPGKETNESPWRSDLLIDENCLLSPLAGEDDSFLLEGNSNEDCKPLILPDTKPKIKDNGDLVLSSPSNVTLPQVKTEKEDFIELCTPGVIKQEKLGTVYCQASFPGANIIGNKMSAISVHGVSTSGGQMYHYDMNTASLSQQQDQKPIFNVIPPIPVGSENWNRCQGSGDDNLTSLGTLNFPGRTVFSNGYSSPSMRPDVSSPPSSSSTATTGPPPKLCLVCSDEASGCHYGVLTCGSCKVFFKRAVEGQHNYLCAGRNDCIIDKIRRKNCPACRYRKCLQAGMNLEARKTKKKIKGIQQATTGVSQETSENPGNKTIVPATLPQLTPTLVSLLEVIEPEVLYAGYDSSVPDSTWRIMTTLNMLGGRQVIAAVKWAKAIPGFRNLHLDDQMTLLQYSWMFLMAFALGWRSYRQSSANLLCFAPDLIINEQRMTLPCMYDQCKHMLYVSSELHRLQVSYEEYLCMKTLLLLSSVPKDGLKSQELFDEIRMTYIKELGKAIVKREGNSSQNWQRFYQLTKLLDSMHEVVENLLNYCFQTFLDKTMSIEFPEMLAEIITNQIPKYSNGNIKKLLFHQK

C[C@H]1O[C@@H](n2cc(F)c(=O)[nH]c2=O)[C@H](O)[C@@H]1O
active: Potency [1] 21.1 µM | Potency [3] 8.41 µM
inactive: Potency [2] | Potency [4] | Potency [5] | outcome [6] | outcome [7] | Potency [8] | outcome [9] | outcome [10] | Potency [11] | outcome [12] | outcome [13] | outcome [14] | Potency [15] | outcome [16] | Potency [17] | Potency [18] | Potency [19]

OC1OC[C@@H](O)[C@H](O)[C@H]1O (stereo partly drawn)
inactive: Potency [1] | Potency [2] | Potency [3] | Potency [4] | Potency [5] | outcome [6] | outcome [7] | Potency [8] | outcome [9] | Potency [11] | outcome [12] | outcome [13] | outcome [14] | Potency [15] | outcome [16]

OCc1ccccn1
inactive: Potency [1] | Potency [2] | Potency [3] | Potency [4] | Potency [5] | outcome [7] | Potency [8] | outcome [9] | outcome [10] | Potency [11] | outcome [12] | outcome [13] | outcome [14] | Potency [15] | outcome [16] | Potency [17] | Potency [18] | Potency [19]

Oc1cc(O)c2c(c1)O[C@H](c1ccc(O)c(O)c1)[C@H](O)C2
inactive: Potency [1] | Potency [2] | Potency [3] | Potency [4] | Potency [5] | outcome [6] | outcome [7] | Potency [8] | outcome [9] | Potency [11] | outcome [12] | outcome [13] | outcome [14] | Potency [15] | outcome [16] | Potency [17] | Potency [18] | Potency [19]

Fc1ccccc1-c1ccccc1
inactive: Potency [1] | Potency [2] | Potency [3] | Potency [4] | Potency [5] | outcome [7] | Potency [8] | outcome [9] | outcome [10] | Potency [11] | outcome [12] | outcome [13] | outcome [14] | Potency [15] | outcome [16] | Potency [17] | Potency [18] | Potency [19]

CCn1cc(C(=O)O)c(=O)c2cc(F)c(N3CCN(C)CC3)cc21
inactive: Potency [1] | Potency [2] | Potency [3] | Potency [5] | outcome [6] | outcome [7] | Potency [8] | outcome [9] | outcome [10] | Potency [11] | outcome [12] | outcome [13] | outcome [14] | Potency [15] | outcome [16] | Potency [17] | Potency [18]

O=C(O)/C=C/c1ccc(Cn2ccnc2)cc1
inactive: Potency [1] | Potency [2] | Potency [3] | Potency [5] | fluorescence, relative to Rose Bengal [6] 0.61% [at 18.6 µM] | fluorescence, % of fluorescein control [7] 0.0058% [at 18.6 µM] | fluorescence, % of triamterene [8] -0.0046% [at 18.6 µM] | fluorescence, % of fluorescent control [9] -0.336% [at 18.6 µM] | fluorescence, % of fluorescein [10] -0.0116% [at 18.6 µM] | fluorescence, % of fluorescent control [11] 0.209% [at 18.6 µM] | activity change [12] 0.0066% [at 18.6 µM] | fluorescence, % of fluorescent control [13] -0.0715% [at 18.6 µM] | fluorescence, % of Rose Bengal [14] -0.307% [at 18.6 µM] | fluorescence, % of fluorescent control [15] -0.0401% [at 18.6 µM] | fluorescence, % of fluorescein control [16] -0.0119% [at 18.6 µM] | Potency [18] | Potency [19]

NCCN1CCNC1=O
inactive: Potency [1] | Potency [2] | Potency [3] | Potency [4] | Potency [5] | outcome [6] | outcome [7] | Potency [8] | outcome [9] | outcome [10] | Potency [11] | outcome [12] | outcome [13] | outcome [14] | Potency [15] | outcome [16] | Potency [17] | Potency [18] | Potency [19]

CCCCCOC(=O)Nc1nc(=O)n([C@@H]2O[C@H](C)[C@@H](O)[C@H]2O)cc1F
inactive: Potency [1] | Potency [2] | Potency [3] | Potency [4] | Potency [5] | outcome [7] | Potency [8] | outcome [9] | outcome [10] | Potency [11] | outcome [12] | outcome [13] | outcome [14] | Potency [15] | outcome [16] | Potency [17]

CCCCCCCCCCCl
inactive: Potency [1] | Potency [2] | Potency [3] | Potency [5] | Potency [20] | outcome [6] | outcome [7] | Potency [8] | outcome [9] | outcome [10] | Potency [11] | outcome [12] | outcome [13] | outcome [14] | Potency [15] | outcome [16] | Potency [18]

C=C(C)C(=O)OCCC(C)OC(=O)C(=C)C (stereo not drawn)
inactive: Potency [1] | Potency [2] | Potency [3] | Potency [4] | Potency [5] | outcome [6] | outcome [7] | Potency [8] | outcome [9] | outcome [10] | Potency [11] | outcome [12] | outcome [13] | outcome [14] | Potency [15] | outcome [16] | Potency [17] | Potency [18] | Potency [19]

COc1ccc(N=[N+]([O-])c2ccc(OC)cc2)cc1
active: Potency [2] 0.136 µM | Potency [20] 27 µM
inactive: Potency [1] | Potency [3] | Potency [4] | outcome [6] | outcome [7] | Potency [8] | outcome [9] | outcome [10] | Potency [11] | outcome [12] | outcome [13] | outcome [14] | Potency [15] | outcome [16] | Potency [18]

CCC(=O)Nc1cccc(N)c1
inactive: Potency [1] | Potency [2] | Potency [3] | Potency [4] | Potency [5] | outcome [6] | outcome [7] | Potency [8] | outcome [9] | outcome [10] | Potency [11] | outcome [12] | outcome [13] | outcome [14] | Potency [15] | outcome [16] | Potency [18] | Potency [19]
